Reference: PubChem BioAssay (EPA / NIEHS)
Where “and” joins values, the source holds several entries; their conditions need not be identical. Equal values may be shown once. Calls of active or inactive are those of the source. How the source made its calls: active means hit-call score of the fitted dose curve at least 0.9, where 1 is the maximum; inactive means score below 0.9.

read-out: Monokine induced gamma interferon (MIG), CXCL9 (gene 4283); assay: BSK_BE3C_MIG: BioMAP Diversity Plus: BE3C Assay for Monokine induced gamma interferon (MIG) Biomarker Activity (AID 2283035); conditions: primary human bronchial epithelial cells; actives raise or lower the signal
Method: BSK_BE3C is a cell-based, multiplexed-readout assay that uses bronchial epithelial cell, a human lung primary cell, with measurements taken at 24 hours after chemical dosing in a 96-well plate.BSK_BE3C_MIG is an assay component measured in the BSK_BE3C assay. It measures MIG antibody related to regulation of gene expression using ELISA technology.Data from the assay component BSK_BE3C_MIG was analyzed into 1 assay endpoint. This assay endpoint, BSK_BE3C_MIG, was analyzed with bidirectional fitting relative to DMSO as the negative control and baseline of activity. Using a type of binding reporter, gain or loss-of-signal activity can be used to understand changes in the signaling as they relate to the gene CXCL9. Furthermore, this assay endpoint can be referred to as a primary readout, because this assay has produced multiple assay endpoints where this one serves a signaling function. To generalize the intended target to other relatable targets, this assay endpoint is annotated to the cytokine intended target family, where the subfamily is chemotactic factor.
The levels of cell surface (or secreted, indicated by the prefix "s") biomarker endpoints were measured by ELISA. Overt cytotoxicity to cells in confluent adherent cultures (all systems other than the BT system) was assessed by measuring total protein levels using sulforhodamine B (SRB) staining in parallel cultures at the time of biomarker measurements, indicated as SRB endpoints. For proliferation assays for adherent cell types, individual cell types are cultured at sub-confluence and relative cell numbers quantified by SRB staining at time points optimized for each system (48 h: 3C and CASM3C systems; 72 h: BT and HDF3CGF systems; 96 h: SAg system). SRB was performed by staining cells with 0.1% SRB after fixation with 10% TCA and reading wells at 560 nm.Viability and proliferation of PBMC (T cells) was quantified by Alamar Blue reduction for the SAg and BT systems. For PBMC viability (referred to as PBMC Cytotoxicity within the assay endpoint names), cells were plated (75,000/well in a 96-well plate) and then chemical samples added for 1 h before addition of activators, SEB and TSST-1 (20 ng/mL final concentration each). Cells were incubated for 90 h. Then, Alamar Blue (20 uL/well) (Invitrogen, Cat DAL1100) was added for 6 h, and the plates were read with a fluorescence microplate reader at 546/580 nm (excitation/emission). For PBMC proliferation, cells were plated and activated as above but incubated for only 16 h prior to addition of Alamar Blue. Plates were read after 6 h.

Row | SMILES | outcome | AC50
1 | OCC(O)CC(F)(F)C(F)(F)C(F)(F)C(F)(F)F (stereo not given) | inactive | 
2 | Cc1cc(O)c(C(C)(C)C)cc1C(C)(C)C |  | 11 µM (active)
3 | OCC(F)(F)C(F)(F)C(F)(F)C(F)(F)C(F)(F)C(F)(F)CO | inactive | 
4 | CC(C)CCCC(C)CCO (stereo not given) | inactive | 
5 | O=C(O)CCC(F)(F)C(F)(F)C(F)(F)F | inactive | 
6 | OCC(O)CC(F)(F)C(F)(F)C(F)(F)C(F)(F)C(F)(F)C(F)(F)C(F)(F)C(F)(F)F (stereo not given) | inactive | 
7 | NS(=O)(=O)C(F)(F)C(F)(F)C(F)(F)C(F)(F)C(F)(F)C(F)(F)F | inactive | 
8 | NCC(F)(F)C(F)(F)C(F)(F)C(F)(F)C(F)(F)C(F)(F)C(F)(F)C(F)(F)F | inactive | 
9 | Nc1cc([N+](=O)[O-])cc(Cl)c1O | inactive | 
10 | CCOC(C=C(C)CCC=C(C)C)OCC | inactive | 
11 | CN(C(=O)C(F)(F)C(F)(F)C(F)(F)F)[Si](C)(C)C | inactive | 
12 | Brc1nc2ccccc2s1 | inactive | 
13 | OCCCC(F)(F)C(F)(F)C(F)(F)C(F)(F)C(F)(F)C(F)(F)C(F)(F)C(F)(F)F |  | 56.5 µM (active) and 53.4 µM (active)
14 | C=CC(=O)OCC(F)(F)C(F)(F)C(F)(F)COC(=O)C=C |  | 51.8 µM (active) and 49.1 µM (active)
15 | O=C(O)C(F)(F)C(F)(F)C(F)(F)OC(F)(C(F)(F)F)C(F)(F)F | inactive | 
16 | NC(O)(C(F)(F)F)C(F)(F)F | inactive | 
17 | CCN(CC)c1ccc(N=Nc2ccccc2)cc1 | inactive | 
18 | O=C(Cl)C(F)(F)C(F)(F)C(F)(F)C(F)(F)C(F)(F)C(F)(F)C(F)(F)F | inactive | 
19 | O=C(O)C(F)(F)C(F)(F)C(F)(F)OC(F)(F)F | inactive | 
20 | FC(F)(F)C(F)(F)C(F)(F)CC1CO1 (stereo not given) | inactive | 

Row | SMILES | outcome | AC50
21 | O=C=NCc1cccc(CN=C=O)c1 | inactive | 
22 | C[Si](Cl)(Cl)CCC(F)(F)C(F)(F)C(F)(F)C(F)(F)C(F)(F)C(F)(F)F | inactive | 
23 | Cc1cc(C)c(O)c(C(C)(C)C)c1 |  | 36 µM (active)
24 | NC(=O)C(F)(F)C(F)(F)C(F)(F)C(F)F | inactive | 
25 | O=C(Cl)C(F)(F)C(F)(F)C(F)(F)C(F)(F)C(F)(F)C(F)(F)F | inactive | 
26 | O=C(O)C(F)(F)C(F)(F)C(F)(F)C(=O)O | inactive | 
27 | O=C(O)CCC(F)(F)C(F)(F)C(F)(F)C(F)(F)C(F)(F)C(F)(F)C(F)(F)F | inactive | 
28 | O=S(=O)(O)CCC(F)(F)C(F)(F)C(F)(F)C(F)(F)F | inactive | 
29 | Cc1ccc(O)c(-n2nc3ccccc3n2)c1 | inactive | 
30 | CCN(CC)c1ccc(C=O)c(O)c1 | inactive | 
31 | CCN(CCO)S(=O)(=O)C(F)(F)C(F)(F)C(F)(F)C(F)(F)C(F)(F)C(F)(F)C(F)(F)C(F)(F)F |  | 50.6 µM (active) and 43.2 µM (active)
32 | OCC(F)(F)C(F)(F)C(F)(F)C(F)(F)C(F)(F)C(F)(F)C(F)(F)C(F)(F)CO |  | 43 µM (active) and 46.6 µM (active)
33 | COC(F)(C(F)F)C(F)(F)F (stereo not given) | inactive | 
34 | O=C(c1ccccc1)c1ccc(O)cc1O | inactive | 
35 | CC1=CC2C3C=CC(C3)C2C1C (stereo not given) | inactive | 
36 | O=C=Nc1cccc2c(N=C=O)cccc12 | inactive | 
37 | Cc1ccc(S(=O)(=O)C(I)I)cc1 |  | 11 µM (active)
38 | CCN(CC)c1ccc(C=O)cc1 | inactive | 
39 | C=CC(=O)OCCC(F)(F)C(F)(F)C(F)(F)C(F)(F)F | inactive | 
40 | O=S(=O)(Cl)C(F)(F)C(F)(F)C(F)(F)C(F)(F)C(F)(F)C(F)(F)C(F)(F)C(F)(F)F |  | 55.8 µM (active) and 53.6 µM (active)
